The text below walks through data of PubChem BioAssay AID651610 (Broad Institute, 2012).

The campaign covered roughly 360,000 compounds. About 3,900 (1.1%) were called active. This excerpt belongs to a sample that is enriched for actives. Values without a mark were called inactive.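 Rule for the calls: active = mean replicate inhibition score of at least 50 and every replicate individually at or above 50; inconclusive = only one of the two criteria met; inactive = mean below 50 and not all replicates reaching 50.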

This test in a line: inhibitors of HIV-1 Env-driven cell-cell fusion, primary screen, HeLa-JRFL effector, CEM21 target cells, luciferase (AID 651610).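 Note: 0% = plate neutral controls and 100% = maraviroc near 300 nM.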 The following applies: active compounds read high; at 16.7 µM unless noted.
For `CC1=C(C(=O)N2CCOCC2)CC(CC(=O)NCC2CCCCC2)C(=O)N1Cc1ccc(F)cc1` (stereo unspecified), the inhibition (commonly the change of the read-out against control, counted positive when it falls) is 6.87% [at 12.3 µM].

As to `CN(C)CCCn1c(=O)n(Cc2ccccc2)c(=O)c2c3c(sc21)CCCCC3`, the inhibition was 63.7% [at 12.3 µM] (active).

`Cc1ccc(C(=O)N/C(=C\c2cccs2)C(=O)NCCc2ccccn2)cc1C`: the inhibition is -3.78% [at 12.3 µM].

Consider `Cc1noc(C)c1S(=O)(=O)Nc1cc(C(F)(F)F)ccc1N1CCOCC1`, for which the inhibition was 22.4% [at 12.3 µM].

As for `C[C@H]1CN([C@@H](C)CO)C(=O)c2ccccc2-c2ccccc2CO[C@@H]1CN(C)S(=O)(=O)c1ccc(C(F)(F)F)cc1`, the inhibition was 22.4%.

In the case of `COc1ccc(CCNc2ncnc3nc[nH]c23)cc1OC`, the inhibition is 18% [at 12.3 µM].

For the molecule `CO[C@@H]1CN(C)C(=O)c2cc(NC(=O)c3ccc(F)cc3)ccc2OC[C@H](C)NC[C@@H]1C`, the inhibition was -6.15%.

For `CC(=O)Nc1ccc(S(=O)(=O)Nc2ccc(N3CCCCC3)cc2)cc1`, the inhibition was 68.2% [at 12.3 µM] (active).

Consider `COC(=O)[C@]1(Cc2ccccc2)N[C@H](CN(C)S(=O)(=O)c2ccc(OC(F)(F)F)cc2)[C@@H]2C(=O)N(Cc3ccccc3)C(=O)[C@@H]21`, for which the inhibition was 48.1% [at 12.3 µM].

With `COc1ccc(CN(C)C[C@@H]2OCCCC[C@@H](C)Oc3ccc(NC(=O)Nc4ccc(C(F)(F)F)cc4)cc3C(=O)N([C@H](C)CO)C[C@H]2C)cc1`, the inhibition is 40.3%.

As to `Cc1ccc(CN(CC(=O)NC2CCCCC2)C(=O)c2csnn2)cc1`, the inhibition is -2.9% [at 12.3 µM].

Take `CCC(=O)N1C[C@H](C)[C@H](OC)CN(C)C(=O)c2cc(NC(=O)Nc3cccc(F)c3)ccc2OC[C@@H]1C`: the inhibition is -5.04%.

Regarding `C[C@H](CO)N1C[C@H](C)[C@H](CN(C)C(=O)Nc2ccc(C(F)(F)F)cc2)OCCCC[C@H](C)Oc2ccc(NC(=O)C3CCCCC3)cc2C1=O`, the inhibition is 9.61%.

Turning to `CC[C@]1(C(=O)OC)[C@H]2C(=O)N(Cc3ccccc3)C(=O)[C@H]2[C@H]2CN=C(SCc3ccccc3)N21`, the inhibition is 93.6% [at 12.3 µM] (active).

For the molecule `C[C@@H]1CN([C@H](C)CO)C(=O)c2cccc(N(C)C)c2O[C@H]1CN(C)S(=O)(=O)c1cn(C)cn1`, the inhibition is -2.57%.
